The values that follow come from PubChem BioAssay (EPA / NIEHS).

Values joined by “and” are separate entries in the source; they are usually repeats but may differ in a detail not shown here. Identical values can stand only once. More than one record can exist for a structure, and the calls need not agree. Active and inactive are the calls of the source. How the source made its calls: active means hit-call score of the fitted dose curve at least 0.9, where 1 is the maximum; inactive means score below 0.9.

Read-out in assay [1]: Matrix Metallopeptidase 1 (MMP1), MMP1 (gene 4312)
In words: BSK_BF4T_MMP1: BioMAP Diversity Plus: BF4T Assay for Matrix Metallopeptidase 1 (MMP1) Biomarker Activity (AID 2284270). The following applies: primary human bronchial epithelial cells with fibroblasts. Put shortly: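 MMP-1 quantified by ELISA in primary human bronchial epithelial/dermal fibroblast co-cultures, 24 hours post-dosing, with DMSO as baseline; parallel sulforhodamine B staining (560 nm) tracks overt cytotoxicity.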

Read-out in assay [2]: Tissue plasminogen activator (tPA), PLAT (gene 5327)
As to the kind of experiment: BSK_BF4T_tPA: BioMAP Diversity Plus: BF4T Assay for Tissue plasminogen activator (tPA) Biomarker Activity (AID 2284272). The following applies: primary human bronchial epithelial cells with fibroblasts. A digest of the protocol:
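tPA level quantified by ELISA at 24 h post-treatment in bronchial epithelial/dermal fibroblast co-cultures, gain of signal scored against DMSO baseline. Parallel cultures stained with 0.1% SRB (560 nm) to flag overt cytotoxicity.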

Read-out in assay [3]: Plasminogen Activator Inhibitor-1 (PAI1), SERPINE1 (gene 5054)
In words: BSK_BF4T_PAI1: BioMAP Diversity Plus: BF4T Assay for Plasminogen Activator Inhibitor-1 (PAI1) Biomarker Activity (AID 2284273). The following applies: primary human bronchial epithelial cells with fibroblasts. A digest of the protocol: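 PAI-1 levels quantified by ELISA 24 h post-dosing in bronchial epithelial cell plus dermal fibroblast cultures. Signal gain referenced to DMSO baseline. Sulforhodamine B total-protein staining of parallel wells checked cytotoxicity.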

Read-out in assay [4]: urokinase Plasminogen Activator (uPA), PLAU (gene 5328)
In words: BSK_BF4T_uPA: BioMAP Diversity Plus: BF4T Assay for urokinase Plasminogen Activator (uPA) Biomarker Activity (AID 2284275). As to conditions: primary human bronchial epithelial cells with fibroblasts. Put shortly:
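uPA levels measured by ELISA at 24 hours in BF4T cultures (bronchial epithelial cells plus dermal fibroblasts) and compared with DMSO; cytotoxicity tracked in parallel cultures by sulforhodamine B staining.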

Read-out in assay [5]: Matrix Metallopeptidase 9 (MMP9), MMP9 (gene 4318)
As to the kind of experiment: BSK_BF4T_MMP9: BioMAP Diversity Plus: BF4T Assay for Matrix Metallopeptidase 9 (MMP9) Biomarker Activity (AID 2284276). The following applies: primary human bronchial epithelial cells with fibroblasts. A digest of the protocol:
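MMP-9 levels were measured by ELISA after 24 h exposure of bronchial epithelial cell/dermal fibroblast co-cultures, with DMSO as baseline. Parallel cultures were stained with 0.1% SRB after TCA fixation, read at 560 nm, to flag overt cytotoxicity.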

Read-out in assay [6]: Interferon-inducible T-cell alpha chemoattractant (ITAC), CXCL11 (gene 6373)
In words: BSK_BE3C_ITAC: BioMAP Diversity Plus: BE3C Assay for Interferon-inducible T-cell alpha chemoattractant (ITAC) Biomarker Activity (AID 2284279). As to conditions: primary human bronchial epithelial cells. A digest of the protocol: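 ELISA read-out of I-TAC after 24 h chemical dosing of human lung primary bronchial epithelial cells; gain-of-signal fit vs DMSO baseline. Parallel SRB total-protein staining (0.1% SRB, 10% TCA fixation, 560 nm) assessed cytotoxicity.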

Read-out in assay [7]: Interleukin-8 (IL8), CXCL8 (gene 3576)
In words: BSK_BE3C_IL8: BioMAP Diversity Plus: BE3C Assay for Interleukin-8 (IL8) Biomarker Activity (AID 2284280). As to conditions: primary human bronchial epithelial cells. Put shortly: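 Primary human bronchial epithelial cells (BE3C system) were exposed to test chemical for 24 h, and IL-8 levels were then measured by ELISA. Activity was fitted in the positive (gain-of-signal) direction against a DMSO negative-control baseline.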

Read-out in assay [8]: Epidermal growth factor receptor (EGFR), EGFR (gene 1956)
As to the kind of experiment: BSK_BE3C_EGFR: BioMAP Diversity Plus: BE3C Assay for Epidermal growth factor receptor (EGFR) Biomarker Activity (AID 2284281). The following applies: primary human bronchial epithelial cells. Put shortly:
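Human primary bronchial epithelial cells were exposed to compound for 24 h, and cell-surface EGFR was then quantified by ELISA. Activity was fitted in the positive direction against the DMSO vehicle baseline.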

Read-out in another assay: KRT18 (gene 3875)
As to the kind of experiment: BSK_BE3C_Keratin818: BioMAP Diversity Plus: BE3C Assay for Keratin 818 Biomarker Activity (AID 2284282). The following applies: primary human bronchial epithelial cells. A digest of the protocol: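 ELISA read-out of Keratin 8/18 in BE3C human bronchial epithelial cultures, 24 h post-dosing; positive-direction fit vs DMSO baseline.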

Read-out in assay [9]: Matrix Metallopeptidase 9 (MMP9), MMP9 (gene 4318)
As to the kind of experiment: BSK_BE3C_MMP9: BioMAP Diversity Plus: BE3C Assay for Matrix Metallopeptidase 9 (MMP9) Biomarker Activity (AID 2284283). The following applies: primary human bronchial epithelial cells. Put shortly:
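Human primary bronchial epithelial cells exposed 24 h to compound. MMP9 quantified by ELISA. SRB total-protein staining of parallel cultures assesses cytotoxicity. Positive-direction fit relative to DMSO.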

Read-out in assay [10]: Plasminogen activator inhibitor-1 (PAI1), SERPINE1 (gene 5054)
In words: BSK_CASM3C_PAI1: BioMAP Diversity Plus: CASM3C Assay for Plasminogen activator inhibitor-1 (PAI1) Biomarker Activity (AID 2284284). As to conditions: primary human coronary artery smooth muscle cells.

Read-out in assay [11]: Monocyte Chemoattractant Protein-1 (MCP1), CCL2 (gene 6347)
In words: BSK_hDFCGF_MCP1: BioMAP Diversity Plus: hDFCGF Assay for Monocyte Chemoattractant Protein-1 (MCP1) Biomarker Activity (AID 2284285). The following applies: primary human foreskin fibroblasts. Put shortly:
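MCP-1 ELISA readout was taken 24 hours after dosing primary human dermal fibroblasts in the hDFCGF system, with DMSO as baseline. Parallel sulforhodamine B staining of total protein tracked overt cytotoxicity.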

Read-out in assay [12]: Vascular cell adhesion molecule 1 (VCAM1), VCAM1 (gene 7412)
As to the kind of experiment: BSK_IMphg_VCAM1: BioMAP Diversity Plus: IMphg Assay for Vascular cell adhesion molecule 1 (VCAM1) Biomarker Activity (AID 2284286). As to conditions: primary human endothelial cells with macrophages. A digest of the protocol:
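ELISA read-out of VCAM-1 on venular endothelial cell/macrophage co-cultures at 24 h post-treatment, with DMSO as baseline and positive-direction fitting. Parallel sulforhodamine B total-protein staining (560 nm) served as the overt cytotoxicity measure.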

Read-out in assay [13]: Intercellular Adhesion Molecule 1 (ICAM1), ICAM1 (gene 3383)
In words: BSK_hDFCGF_ICAM1: BioMAP Diversity Plus: hDFCGF Assay for Intercellular Adhesion Molecule 1 (ICAM1) Biomarker Activity (AID 2284287). As to conditions: primary human foreskin fibroblasts. A digest of the protocol: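 ICAM-1 ELISA readout 24 h after dosing, DMSO as baseline, in human dermal foreskin fibroblast cultures. Cytotoxicity checked in parallel wells by SRB staining (0.1% SRB, 10% TCA fixation, 560 nm).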

Read-out in another assay: CD40, CD40 (gene 958)
In words: BSK_IMphg_CD40: BioMAP Diversity Plus: IMphg Assay for CD40 Biomarker Activity (AID 2284288). The following applies: primary human endothelial cells with macrophages. A digest of the protocol: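 ELISA read-out of cell-surface CD40 at 24 h in human venular endothelial cell/macrophage co-cultures. Activity fitted in the positive direction against DMSO; parallel SRB staining (560 nm) gauges overt cytotoxicity.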

Read-out in assay [14]: TIMP metallopeptidase inhibitor 2 (TIMP2), TIMP2 (gene 7077)
In words: BSK_hDFCGF_TIMP2: BioMAP Diversity Plus: hDFCGF Assay for TIMP metallopeptidase inhibitor 2 (TIMP2) Biomarker Activity (AID 2284289). The following applies: primary human foreskin fibroblasts. Put shortly: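 Primary human foreskin fibroblasts in the hDFCGF system, dosed for 24 h; TIMP-2 level measured by ELISA, fitted in the positive direction against DMSO; cytotoxicity checked in parallel by sulforhodamine B total protein staining.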

Read-out in assay [15]: Intercellular Adhesion Molecule 1 (ICAM1), ICAM1 (gene 3383)
As to the kind of experiment: BSK_BE3C_ICAM1: BioMAP Diversity Plus: BE3C Assay for Intercellular Adhesion Molecule 1 (ICAM1) Biomarker Activity (AID 2284278). As to conditions: primary human bronchial epithelial cells. A digest of the protocol:
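ELISA read-out of ICAM-1 on human lung bronchial epithelial primary cells, 24 h post-dosing; positive-direction curve fit, DMSO = baseline. SRB total-protein staining of parallel cultures flagged overt cytotoxicity.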

The term AC50 denotes the midpoint of the concentration-response curve, whichever way the signal moves. Consider `FC(F)(F)C(F)(F)C(F)(F)C(F)(F)C(F)(F)C(F)(F)CC[Si](Cl)(Cl)Cl`, for which the outcome in assay [1], in assay [2], in assay [3], in [4], in assay [5] and in [6] was inactive. The outcome (in [7]; in [8]; with KRT18 (gene 3875); in [9]; in assay [10]; in assay [11]) was inactive. The outcome was “inactive” in [12]; “inactive” in assay [13]; “inactive” in the assay with CD40, CD40 (gene 958). In addition, the AC50 in [11] was 39.3 nM (active).

As for `OC(O)C(F)(F)C(F)(F)F`, the result in [1], in [2], in assay [3], in assay [4], in assay [5] and in assay [6] was inactive. The result (in assay [8]; with KRT18 (gene 3875); in assay [9]; in [10]; in assay [11]; in assay [12]) was inactive. Besides, the outcome in assay [13] was “inactive”; in the assay with CD40, CD40 (gene 958) it was “inactive”.

Turning to `O=C(O)C(F)(F)C(F)(F)C(F)(F)C(F)(F)C(F)(F)C(F)(F)C(F)F`, the outcome in assay [1], in [2], in assay [3], in assay [4], in assay [5] and in assay [6] was inactive. Also, the outcome (in assay [8]; with KRT18 (gene 3875); in assay [9]; in assay [10]; in assay [11]; in assay [12]) was inactive. The outcome in assay [13] is “inactive”; in the assay with CD40, CD40 (gene 958), “inactive”.

On to `OCC(F)(F)C(F)(F)C(F)(F)C(F)(F)C(F)(F)C(F)(F)CO`, for which the outcome in assay [1], in [2], in [3], in assay [4], in [5] and in [6] was inactive. The outcome (in [8]; with KRT18 (gene 3875); in [9]; in [10]; in [11]; in assay [12]) was inactive. Moreover, the outcome is “inactive” in assay [13]; “inactive” with CD40, CD40 (gene 958); “inactive” in assay [14].

For the molecule `C=CC(=O)OCC(F)(F)C(F)(F)C(F)(F)C(F)(F)C(F)(F)C(F)(F)C(F)(F)C(F)F`, the result in assay [1], in assay [2], in [3], in assay [4], in assay [5] and in [6] was inactive. Besides, the result (in [7]; in assay [8]; with KRT18 (gene 3875); in [9]; in [10]; in [11]) was inactive. Moreover, the outcome in assay [12] was “inactive”; in assay [13], “inactive”; with CD40, CD40 (gene 958) it was “inactive”. For the same molecule, the values for the concentration at half-maximal activity (AC50) in assay [11] and in assay [13] were 6810 nM (active) and 20.3 µM (active), respectively.

`OCC(F)(F)C(F)(F)C(F)(F)C(F)(F)C(F)(F)C(F)(F)C(F)(F)C(F)(F)CO`: the result (in [1]; in assay [4]; in the assay with KRT18 (gene 3875); in assay [10]; in assay [14]) was inactive. Besides, the AC50 was 9.85 µM (active) and 12.6 µM (active) in assay [2]; 15.1 µM (active) and 13.6 µM (active) in [3]; 27.6 µM (active) and 23.7 µM (active) in assay [5]; 44.7 µM (active) and 40.3 µM (active) in assay [15]; 39.6 µM (active) and 31.6 µM (active) in assay [6]; 30 µM (active) and 25.2 µM (active) in assay [8]. The AC50 in assay [9] is 34.8 µM (active) and 22.1 µM (active); in [11], 51 µM (active) and 42.3 µM (active); in [12], 51.5 µM (active) and 54.6 µM (active); in assay [13] it was 54.5 µM (active) and 46.2 µM (active); with CD40, CD40 (gene 958), 46.5 µM (active) and 41.2 µM (active).
